CSC inhib – cancer stem cell viability inhibitors, primary screen, luminescence; inhibition, % at 7.5 µM; AID 2717, 2010; 300,000 compounds, 1.1% hits; cancer stem cell-like cells viability; in the data active = inhibition above about 75%; inconclusive = no clear call, values can overlap the other calls; tested in HMLE shEcad cells
PP1 counter – PP1-alpha phosphatase inhibitors, primary screen, counter-screen for PP5 inhibitor project, biochemical, fluorescence, OMFP substrate, single point; Serine/threonine-protein phosphatase PP1-alpha catalytic subunit (Homo sapiens), P62136; purified PP1alpha; inhibition, % at 6.7 µM; 320,000 compounds, 0.9% hits; AID 2235, 2010;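 active = inhibition above the mean inhibition of all tested compounds plus 3 SD, computed separately for each screening campaign, cut at about 15% in these data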
Target sequence (P62136 whole entry, looked up): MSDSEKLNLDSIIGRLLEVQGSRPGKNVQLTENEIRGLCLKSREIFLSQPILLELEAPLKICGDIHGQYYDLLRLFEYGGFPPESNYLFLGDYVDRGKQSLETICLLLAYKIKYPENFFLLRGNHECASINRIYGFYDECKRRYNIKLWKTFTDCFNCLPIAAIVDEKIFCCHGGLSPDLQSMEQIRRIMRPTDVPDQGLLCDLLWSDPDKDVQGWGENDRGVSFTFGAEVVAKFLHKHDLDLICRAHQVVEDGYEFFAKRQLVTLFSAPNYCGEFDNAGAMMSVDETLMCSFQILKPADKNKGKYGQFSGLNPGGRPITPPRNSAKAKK
Beta apoptosis – inhibitors of cytokine-induced beta cell apoptosis, primary screen, luminescence. INS-1E cytokine-induced death, ATP luminescence, 48 h; percent of positive-control rescue, neutral wells zero. protection from apoptosis, % (no concentration beside the values). 300,000 compounds, 0.8% hits. AID 435005, 2010;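 active = Every replicate reaches about 75%, or at least half do and their mean reaches it too, limit read from the data; inconclusive = At least half of replicates reach the limit but their mean does not; inactive = Under half of replicates reach the limit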;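 note: 0% = cytokine-treated negative control wells and 100% = positive control rescue; higher means more ATP so stronger rescue from cytokine killing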
SKKanGAS inh – S. pyogenes SKKanGAS growth inhibitors in kanamycin, primary screen, streptokinase expression inhibitor project, SKKanGAS strain, BacTiter-Glo luminescence; 6 h; inhibition, % at 7.5 µM; 300,000 compounds, 1.3% hits;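 active = mean replicate score, as percent of positive control median, at least 50; inconclusive = mean below 50 but one replicate at or above 50; inactive = mean and every replicate below 50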;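 note: strain carries kanamycin resistance gene driven by streptokinase promoter and grows in 40 µg/ml kanamycin; loss of luminescence reflects streptokinase promoter inhibition or plain growth inhibition; 0% = median of DMSO wells and 100% = positive control at its reference dose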
PP5 inh – PP5 phosphatase inhibitors, primary screen, biochemical, fluorescence; purified PP5c, OMFP substrate fluorescence; AID 1987, 2009; 320,000 compounds, 0.18% hits; inhibition, % at 6.7 µM;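 active = inhibition above the campaign's mean inhibition across all tested compounds plus 3 SD, cut at about 9.5% in these data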;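 note: 0% = DMSO only and 100% = 100 µM cantharidin control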
PP1 inh confirm – PP1 phosphatase inhibitors, confirmation, biochemical, fluorescence, OMFP substrate, triplicate. 1,900 compounds, 52% hits. inhibition, % at 6.7 µM. AID 2358, 2010. shares compounds with PP1 counter. purified PP1alpha;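 active = mean PP1 inhibition above a set limit taken from the earlier primary screen, cut at about 15% in these data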
PP5 inh counter – PP5 phosphatase inhibition by PP1 hits, confirmation, counter-screen for PP1 inhibitor project, biochemical, fluorescence, triplicate; 1,900 compounds, 4% hits; AID 2360, 2010; inhibition, % at 6.7 µM; shares compounds with PP1 counter; purified PP5c, OMFP fluorescence;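 active = mean PP5 inhibition over triplicate wells above about 9.5% taken from the earlier PP1 screen, limit read from the data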
The depositor's hits bear a star; ? = inconclusive; / = no result given. Only some compounds are listed: those with a hit (about 3.1% of all), similar ones and a draw of the others.

SMILES	CSC inhib	PP1 counter	Beta apoptosis	SKKanGAS inh	PP5 inh	PP1 inh confirm	PP5 inh counter
Cc1sc(NC(=O)Cn2[nH]c(=O)c3ccccc3c2=O)nc1-c1ccccc1	7.6	28.6*	3.4	7.0	-0.4	27.4*	-1.8
CC(=O)c1cccc(S(=O)(=O)N2CCCC(c3nc4c(nnn4Cc4cccc(Cl)c4)c(=O)[nH]3)C2)c1 (stereo not given)	-2.8	20.2*	-10.0	24.8	2.8	15.5*	1.9
Oc1c(N=NC(=S)Nc2ccccc2F)c2ccccc2n1Cc1ccccc1Cl	1.8	2.7	37.5	/	-0.9	/	/
Oc1ccccc1Nc1nc(NCc2ccccc2)c2ccccc2n1	102.7*	19.1*	11.1	2.6	3.0	-0.2	3.3
COC(=O)c1c(C)oc(C)c1S(=O)(=O)NCc1ccco1	-11.1	-4.9	-1.0	-1.1	-1.0	/	/
CCSc1nnc(-c2ccc(S(=O)(=O)N3CCOCC3)cc2)n1C	6.1	-1.2	-1.9	-1.4	-2.1	/	/
C#CCOCCOCCOCCNc1nc(N2CCN(C(=O)CCCCCCCCCCNC(=O)Cn3cc(C[C@@H](C)O)nn3)CC2)nc(N2CCN(C(=O)CCCCCCCCCCNC(=O)[C@@H]([C@H](C)CC)n3cc(CCCCCN)nn3)CC2)n1	124.0*	54.9*	84.3*	/	4.7	44.1*	3.5
CCOC(=O)N1CCN(S(=O)(=O)c2ccc3[nH]cc(C(=O)O)c(=O)c3c2)CC1	6.2	1.5	0.6	1.1	-0.2	/	/
Cc1ccc(Nc2c(-c3ccc(N4CCOCC4)cc3)nc3cnccn23)cc1	3.9	63.3*	10.0	-7.2	-0.6	-3.1	-2.9
CCc1ccc(CN2CCCC(C(=O)Nc3ccccc3-c3ccc(OC)cc3)C2)o1 (stereo not given)	13.1	-0.4	1.6	0.5	0.7	/	/
O=C(O)CSc1cc(C(=O)c2ccccc2O)cn2c(=O)c3c(-c4ccccc4)csc3nc12	7.2	19.6*	-0.8	38.4	1.0	16.0*	-4.9
c1ccc(-c2nc(NCc3ccco3)c3ccccc3n2)nc1	-6.2	25.6*	101.4*	95.5*	0.8	23.5*	-1.7
COCCN=c1scc(-c2ccco2)n1/N=C/c1ccc(O)c(O)c1O	1.0	4.1	-7.9	/	-1.4	/	/
O=C(N/N=C/c1ccc(O)c(O)c1O)/C(=C/c1ccc([N+](=O)[O-])cc1)NC(=O)c1ccccc1	34.8	31.9*	4.0	?	1.8	36.3*	-1.9
O=C(NCc1ccccc1)C1=C[C@@H](C2CC2)C[C@@H](OCCCCO)O1	-1.1	-2.5	-0.4	2.3	0.1	/	/
CCOC(=O)c1cnc(-n2nc(C)cc2C)nc1NNc1ncc(-c2ccccc2)cn1	36.7	22.7*	96.4*	27.8	3.4	21.6*	-2.3
O=C(C1CCCO1)N1CCN(C(=S)Nc2ccccc2F)CC1 (stereo not given)	-7.2	-1.6	-2.4	-0.5	0.0	/	/
COC(=O)C(C)(C)ONC(=O)Nc1ccc(C)cc1	-15.2	1.6	-7.5	-4.2	0.3	/	/
Cc1onc(-c2ccccc2)c1C(=O)NNC(=S)NC(=O)/C=C/c1cccs1	26.3	18.7*	16.1	95.4*	1.3	9.2	0.0
Cc1ccc(-n2nc(C(=O)O)cc2-c2ccccc2)cc1	-5.1	33.1*	-3.0	-2.0	-1.0	30.7*	-4.3
CC(=O)c1ccc(-n2c(=O)[nH]c(=O)c3c(N)c(C(=O)c4ccc(Cl)cc4)sc32)cc1	42.5	39.7*	14.6	2.5	-0.7	28.1*	-3.4
COc1cc([N+](=O)[O-])cc(/C=N/NC(=O)c2cc(-c3ccccc3)nc3ccccc23)c1O	56.2	40.0*	79.0*	95.0*	-0.6	40.1*	-1.1
Cc1occc1C(=O)Nc1cnn(CCCC(=O)O)c1	-29.1	-2.3	-1.1	-0.7	-1.6	/	/
COc1cccc(/C=N/Nc2ncnc3c2ncn3Cc2ccccc2)c1O	-11.6	19.7*	/	13.8	2.6	26.6*	-1.4
COc1ccc(Br)cc1/C=N/NC(=O)c1cc(OC)c(OC)c(OC)c1	39.4	1.2	18.6	-7.8	0.5	/	/
SMILES	CSC inhib	PP1 counter	Beta apoptosis	SKKanGAS inh	PP5 inh	PP1 inh confirm	PP5 inh counter
O=C(Nc1ccc(N2CCCC2)cc1)c1ccc2ccccc2c1	-3.7	20.7*	18.0	2.8	1.6	0.2	-4.9
CC(Oc1ccccc1)C(=O)NNC(=O)c1ccccn1 (stereo not given)	12.6	-2.4	-3.7	-11.9	2.8	/	/
CC1=CC(C)(C)n2c(O)c(N=N)c3c(C)ccc1c32	6.3	-1.6	-5.5	13.6	3.5	/	/
O=C(C1=C(O)C(=O)N(CCN2CCOCC2)C1c1ccc(F)cc1)c1cc2ccccc2o1 (stereo not given)	-11.7	7.0	-3.0	7.1	-0.7	/	/
CC(=NC1CC1)c1c(-c2ccccc2)[nH]n(-c2nc3ccccc3s2)c1=O	-2.6	7.9	2.9	32.8	-0.3	/	/
Cc1ccc(/C=N/n2c(-c3ccc(Cl)cc3)n[nH]c2=S)s1	-0.8	20.4*	-4.4	-19.4	2.4	9.9	-4.0
c1ccc(COc2ccc(OCCN3CCCC3)cc2)cc1	13.8	5.3	-3.2	-1.3	2.5	/	/
CCOC(=O)c1cnc(-n2cc(C)cn2)nc1NCc1ccc2c(c1)OCO2	-7.4	20.8*	11.9	-7.7	1.9	65.5*	1.6
COCCN(C(=O)c1oc2ccccc2c1COC)c1c(N)n(CC(C)C)c(=O)[nH]c1=O	/	-2.6	1.4	/	0.7	/	/
CC(SC1=NCCN1S(C)(=O)=O)c1ccccc1 (stereo not given)	-0.3	-0.9	-7.7	-2.1	2.3	/	/
Cc1sc(NC(=O)C2C3CCC(O3)C2C(=O)O)nc1-c1ccc(CC(C)C)cc1 (stereo not given)	19.9	77.8*	2.3	15.2	78.9*	35.2*	37.9*
C#CCOCCOCCOCCNc1nc(N2CCN(C(=O)CCCCCCCCCCNC(=O)[C@@H](CCSC)n3cc(CCO)nn3)CC2)nc(N2CCN(C(=O)CCCCCCCCCCNC(=O)[C@H](CO)n3cc(CCCCCN)nn3)CC2)n1	-0.1	49.1*	10.1	/	2.0	48.9*	0.1
NS(=O)(=O)c1ccc(CCNC(=O)Cc2ccc(S(=O)(=O)N3CCOCC3)s2)cc1	-6.1	-4.6	1.6	-2.2	-2.0	/	/
Cc1nc(S/C(=C/c2ccc(-c3ccc(Cl)cc3)o2)C(=O)O)n[nH]1	19.3	10.5	-3.3	10.5	1.0	/	/
CCOc1ccc(NC(=O)CN(C)CC(=O)Nc2ccc(Br)cc2F)cc1OCC	-24.3	-4.1	-11.0	0.8	-1.1	/	/
c1ccc(CN2CCN(C(c3ccccc3)c3ccccc3)CC2)cc1	8.7	7.0	0.4	-21.6	2.8	/	/

Compound activity as filed in PubChem BioAssay.
